Compounds without any hit were thinned out: in the full panel of roughly 83,000, 20% have a hit.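 Step 1: grow cells in 96-well plates. Step 2: add test compound at a single concentration. Step 3: incubate 48 h. Step 4: record percent growth.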 A number with no mark means an inactive call. The source made the active and inactive calls. Rule for the calls: active = growth percent below 10; inactive = the rest.
What was measured:
Experiment in all cases: NCI-60 one-dose screen, 48 h (100 = growth as untreated, 0 = no growth, -100 = all killed)
Conditions in all cases: 10 µM
[1] = system: RPMI-8226 leukemia
[2] = system: OVCAR-8 ovarian
[3] = system: OVCAR-5 ovarian
[4] = system: OVCAR-4 ovarian
[5] = system: SK-OV-3 ovarian
[6] = system: IGROV1 ovarian
[7] = system: OVCAR-3 ovarian
[8] = system: HS 578T breast
[9] = system: NCI/ADR-RES ovarian
[10] = system: T-47D breast
[11] = system: BT-549 breast
[12] = system: MDA-MB-435 melanoma
[13] = system: SW-620 colon
[14] = system: MCF7 breast
[15] = system: HCT-116 colon
[16] = system: HCC-2998 colon
[17] = system: KM12 colon
[18] = system: MDA-MB-468 breast

O=C(c1ccc(Cl)cc1)C1[C@H](c2ccc(Br)cc2)[C@@H](c2ccccc2)NC12C(=O)Nc1ccccc12 (stereo partly specified)
growth [1]: -8.78% (active)
growth [2]: 7.73% (active)
growth [3]: -25.8% (active)
growth [4]: 12%
growth [5]: 12.7%
growth [6]: 6.67% (active)
growth [7]: -30.1% (active)
growth [8]: -8.79% (active)
growth [9]: -53.1% (active)
growth [10]: 1.59% (active)
growth [11]: -9.62% (active)
growth [12]: -46.5% (active)
growth [13]: 3.46% (active)
growth [14]: -4.24% (active)
growth [15]: 10.7%
growth [16]: -39.3% (active)
growth [17]: -3.73% (active)
growth [18]: -6.54% (active)

CC(C)(C)Nc1nc2cc(Cl)c(Cl)cc2nc1S(C)(=O)=O
growth [1]: 42.3%
growth [2]: 41.3%
growth [3]: 79.3%
growth [4]: -6.34% (active)
growth [5]: 72.8%
growth [6]: 45.2%
growth [7]: -80.3% (active)
growth [8]: 56.8%
growth [9]: 7.99% (active)
growth [10]: 31.3%
growth [11]: -29.7% (active)
growth [12]: 44.6%
growth [13]: -74.5% (active)
growth [14]: 58.8%
growth [15]: 13.1%
growth [16]: 42.2%
growth [17]: 81.3%
growth [18]: -28.5% (active)

Cc1ccc(C(=O)Nc2ccc(-n3c(C)nc4c(cnn4-c4ccccc4)c3=O)cc2)cc1
growth [1]: 58.4%
growth [2]: 76.8%
growth [3]: 86%
growth [4]: 49.8%
growth [5]: 97.4%
growth [6]: 71.6%
growth [7]: 97%
growth [8]: 84.8%
growth [9]: 52.7%
growth [10]: 34.6%
growth [11]: 59.2%
growth [12]: 70.5%
growth [13]: 86.2%
growth [14]: 47.8%
growth [15]: 51.5%
growth [16]: 88.4%
growth [17]: 77.5%
growth [18]: 21.1%

Cc1ccc(CSc2nc(Cl)c(C#N)c(-c3ccc(F)cc3)n2)cc1
growth [1]: 58.5%
growth [2]: 83.8%
growth [3]: 94.1%
growth [4]: 81.6%
growth [5]: 88.3%
growth [6]: 95.8%
growth [8]: 86.7%
growth [9]: 72.4%
growth [10]: 31.3%
growth [12]: 99.7%
growth [13]: 62.8%
growth [14]: 72.9%
growth [15]: 59.3%
growth [16]: 87.8%
growth [17]: 72.2%
growth [18]: 80.3%

CCN(CC)CCOc1ccc(C(=C(C)c2ccccc2)c2ccc(OCCN(CC)CC)cc2)cc1
growth [1]: -35.4% (active)
growth [2]: 25.2%
growth [3]: 24.9%
growth [4]: 13.6%
growth [5]: 58%
growth [6]: 34%
growth [7]: -7.71% (active)
growth [8]: -8.15% (active)
growth [9]: 29%
growth [10]: -85.3% (active)
growth [12]: -83% (active)
growth [13]: -4.84% (active)
growth [14]: -61.8% (active)
growth [15]: 6.73% (active)
growth [16]: -5.25% (active)
growth [17]: 0.838% (active)
growth [18]: -18.5% (active)

CO[C@@H]1CSS[C@H]1Cn1nc(-c2ccc(Oc3ccccc3)cc2)c2c(N)ncnc21
growth [1]: 34.3%
growth [2]: 82.9%
growth [3]: 82.3%
growth [4]: 67.3%
growth [5]: 30.2%
growth [6]: 80.4%
growth [8]: 72.6%
growth [9]: 65.8%
growth [10]: 17.8%
growth [11]: 63.8%
growth [12]: 17.3%
growth [13]: 96.7%
growth [14]: 30.7%
growth [15]: 31.7%
growth [16]: 91.6%
growth [17]: 60%
growth [18]: 11.6%

CC1(C)CC[C@]2(C(=O)Nc3ccccc3)CC[C@]3(C)C(=CC[C@@H]4[C@@]5(C)CC[C@H](N)C(C)(C)[C@@H]5CC[C@]43C)[C@H]2C1
growth [1]: 19.7%
growth [2]: -66.5% (active)
growth [4]: 76.8%
growth [5]: 96.5%
growth [6]: 96%
growth [7]: 105%
growth [8]: 93.2%
growth [9]: 66.5%
growth [10]: 81.5%
growth [11]: 113%
growth [12]: 59.1%
growth [13]: 8.55% (active)
growth [14]: -73.8% (active)
growth [15]: -99.5% (active)
growth [16]: -64.3% (active)
growth [17]: 36.1%
growth [18]: 1.83% (active)

COc1ccc(C(=O)Nc2sc3c(c2C#N)CCC(=O)C3)cc1C(F)(F)F
growth [1]: 4.37% (active)
growth [2]: 2.79% (active)
growth [3]: 35.3%
growth [4]: 21.7%
growth [5]: -3.75% (active)
growth [6]: 13.7%
growth [8]: -11.7% (active)
growth [9]: -44.7% (active)
growth [10]: -51.2% (active)
growth [11]: -58.3% (active)
growth [12]: -21.7% (active)
growth [13]: -30.7% (active)
growth [14]: -10.1% (active)
growth [15]: 0.735% (active)
growth [16]: 6.84% (active)
growth [17]: 10.4%
growth [18]: -38.9% (active)

CC(=C(c1ccc(OCCCN(C)C)cc1)c1ccc(OCCCN(C)C)cc1)c1ccccc1
growth [1]: -54.4% (active)
growth [2]: -72.7% (active)
growth [3]: -98.5% (active)
growth [4]: -96.9% (active)
growth [5]: -90.3% (active)
growth [6]: -95% (active)
growth [8]: -71.2% (active)
growth [9]: -98.1% (active)
growth [10]: -84.9% (active)
growth [11]: -69% (active)
growth [12]: -98.1% (active)
growth [13]: -44.9% (active)
growth [14]: -82.2% (active)
growth [15]: -10.4% (active)
growth [16]: -94.8% (active)
growth [17]: -93% (active)
growth [18]: -93.9% (active)

CN(C)c1cccc2c(S(=O)(=O)Nc3cccc(-c4csc(NC(=O)CCCCCN5CCN(c6cc7c(cc6F)C(=O)N(C6CCC(=O)NC6=O)C7=O)CC5)n4)c3)cccc12 (stereo unspecified)
growth [1]: 50.7%
growth [2]: 94.6%
growth [4]: 66.6%
growth [5]: 86.9%
growth [6]: 96.3%
growth [7]: 99.8%
growth [8]: 70.4%
growth [9]: 98.4%
growth [10]: 74.7%
growth [11]: 85.6%
growth [12]: 95.2%
growth [13]: 98.6%
growth [14]: 73.5%
growth [15]: 68.3%
growth [16]: 111%
growth [17]: 104%
growth [18]: 59.7%

Cc1ccc(/C=C(\C#N)n2nnc3c(F)cccc32)cc1
growth [1]: 6.26% (active)
growth [2]: -70.7% (active)
growth [3]: -7.34% (active)
growth [4]: 51.2%
growth [5]: 29.5%
growth [6]: 8.21% (active)
growth [8]: 29.2%
growth [9]: 12.9%
growth [10]: 24.5%
growth [11]: -13.4% (active)
growth [12]: 8.1% (active)
growth [13]: 14%
growth [14]: 8.62% (active)
growth [15]: 27%
growth [16]: -20.1% (active)
growth [17]: -1.08% (active)
growth [18]: 37.8%

Cc1ccc([N+](=O)[O-])c(C(=O)Nc2ccc(-c3ccc4c(c3)NC(=O)/C4=C\c3ccc[nH]3)cc2)c1
growth [1]: 31.4%
growth [2]: 25.6%
growth [4]: 34.3%
growth [5]: 109%
growth [6]: 53.9%
growth [7]: 41.3%
growth [8]: 67.2%
growth [9]: 38%
growth [10]: -15.7% (active)
growth [11]: 97.5%
growth [12]: 32%
growth [13]: -51.2% (active)
growth [14]: -47.7% (active)
growth [15]: 55.9%
growth [16]: 47.6%
growth [17]: -10.9% (active)
growth [18]: -28.9% (active)

CCN1CCN(c2ccc(NC(=O)Nc3ccc4c(c3F)CCN4c3ccnc(C(=O)NC)c3)cc2C(F)(F)F)CC1
growth [1]: -40.2% (active)
growth [2]: -75.4% (active)
growth [3]: 57.5%
growth [4]: -89.6% (active)
growth [5]: 103%
growth [6]: 113%
growth [7]: -85.6% (active)
growth [8]: 68.3%
growth [9]: -67.6% (active)
growth [10]: 105%
growth [12]: -92.7% (active)
growth [13]: -76.9% (active)
growth [14]: -77.9% (active)
growth [15]: -96.5% (active)
growth [16]: 120%
growth [17]: -83.3% (active)
growth [18]: 98.9%

COC1CC(Cn2cc(COc3ccc4ccc(=O)oc4c3)nn2)C(OCc2ccccc2)C(OCc2ccccc2)C1OCc1ccccc1 (stereo unspecified)
growth [1]: 77.7%
growth [2]: 103%
growth [3]: 111%
growth [4]: 93.4%
growth [5]: 91.9%
growth [6]: 107%
growth [8]: 109%
growth [9]: 94.3%
growth [10]: 103%
growth [11]: 122%
growth [12]: 103%
growth [13]: 97.1%
growth [14]: 84.8%
growth [15]: 76.6%
growth [16]: 121%
growth [17]: 109%

O=C(NO)c1ccc(Cn2ccc3c(NCc4ccccc4)ncnc32)cc1
growth [1]: 17.2%
growth [2]: -37.8% (active)
growth [3]: -8.63% (active)
growth [4]: 36%
growth [5]: -30.5% (active)
growth [6]: -40.1% (active)
growth [7]: 8.99% (active)
growth [8]: -0.0703% (active)
growth [9]: -32.1% (active)
growth [10]: -16.8% (active)
growth [13]: -64.8% (active)
growth [14]: 9.85% (active)
growth [15]: -7.75% (active)
growth [16]: -3.05% (active)
growth [17]: 11.9%
growth [18]: -18.6% (active)

CC(=O)Nc1ccc(-c2cn(-c3cccc(C(=O)Nc4cc(C(F)(F)F)cc(C(F)(F)F)c4)c3)nn2)cn1
growth [1]: -43.7% (active)
growth [2]: -32.8% (active)
growth [4]: -24.6% (active)
growth [5]: -21.1% (active)
growth [6]: -38.4% (active)
growth [7]: -30.9% (active)
growth [8]: -9.63% (active)
growth [9]: 1.76% (active)
growth [10]: 33.9%
growth [11]: -39.6% (active)
growth [12]: -34.3% (active)
growth [13]: -31.5% (active)
growth [14]: -25% (active)
growth [15]: 10.6%
growth [16]: -62.1% (active)
growth [17]: -27.6% (active)
growth [18]: -46.5% (active)

O=C(Nc1nc2ccc([N+](=O)[O-])cc2s1)Nc1cc(Cl)ccc1I
growth [1]: -40.9% (active)
growth [2]: -13.6% (active)
growth [3]: 15.1%
growth [4]: 0.91% (active)
growth [5]: -9.56% (active)
growth [6]: 13.8%
growth [8]: -21.5% (active)
growth [9]: -34.5% (active)
growth [10]: -25.9% (active)
growth [11]: -87.2% (active)
growth [12]: -52.1% (active)
growth [13]: -50.3% (active)
growth [14]: -28.9% (active)
growth [15]: -78.8% (active)
growth [16]: -41.6% (active)
growth [17]: -48.7% (active)
growth [18]: -43.5% (active)

CN(CCF)c1ccc(/C=C/C(=O)c2ccc(N)cc2O)cc1
growth [1]: 62.8%
growth [2]: 70.6%
growth [4]: 68.8%
growth [5]: 105%
growth [6]: 94.3%
growth [7]: 80.8%
growth [8]: 112%
growth [9]: 71.7%
growth [10]: 50.7%
growth [11]: 64.1%
growth [12]: 81.8%
growth [13]: 90.3%
growth [14]: 71.1%
growth [15]: 73%
growth [16]: 88.5%
growth [17]: 44.4%
growth [18]: 51.4%
